Laboratory results reported in PubChem BioAssay (EPA / NIEHS).
The source made the active and inactive calls. Rule for the calls: active = hit-call score of the fitted dose curve at least 0.9, where 1 is the maximum; inactive = score below 0.9.

Legend:
[1] = ATG_E_Box_CIS: Attagene CIS-FACTORIAL HepG2 Assay for human Enhancer Box (E-box) (AID 2282936); settings: HepG2 E-box cis-reporter transcription, actives raise or lower the signal
Method in brief: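 HepG2 cells transiently transfected with multiplexed cis-element reporter units, dosed 24 h; reporter mRNA quantified by RT-PCR, 6-FAM labelling, HpaI digestion and capillary electrophoresis. E-box (USF1) signal fitted bidirectionally vs DMSO.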

[2] = ATG_M_61_CIS: Attagene CIS-FACTORIAL HepG2 Assay for M61 Transcription Factor (Internal Marker) (AID 2282937); settings: HepG2 Attagene CIS-FACTORIAL M61 internal marker reporter; actives raise or lower the signal
Method in brief: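 Human liver HepG2, transient MRTU transfection (cis promoter elements), 24 h compound. Total RNA → oligo(dT) RT → PCR → FAM label → HpaI → CE. Internal background marker; bidirectional fitting, DMSO = baseline.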

[3] = ATG_EGR_CIS: Attagene CIS-FACTORIAL HepG2 Assay for human Early Growth Response 1 (EGR1) (AID 2282938); settings: HepG2 Attagene CIS-FACTORIAL EGR reporter mRNA; actives raise or lower the signal
Method in brief: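 Transient transfection of human HepG2 with multiple cis-regulated reporter units, chemical exposure 24 h, total RNA isolated. Reverse transcription, PCR, fluorescent labelling and capillary electrophoresis quantify reporter transcripts; activity fitted bidirectionally against DMSO.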

[4] = ATG_M_19_CIS: Attagene CIS-FACTORIAL HepG2 Assay for M19 Transcription Factor (Internal Marker) (AID 2282939); settings: HepG2 Attagene CIS-FACTORIAL M19 internal marker reporter; actives raise or lower the signal
Method in brief: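 Readout: fluorescent reporter-transcript fragments by capillary electrophoresis after RT-PCR. Human HepG2 liver cells carried transfected MRTU constructs reporting endogenous transcription-factor activity; exposure 24 h. Gain or loss of signal fitted relative to DMSO.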

[5] = ATG_Ets_CIS: Attagene CIS-FACTORIAL HepG2 Assay for human Erythroblast Transformation Specific (ETS) (AID 2282941); settings: HepG2 ETS cis-reporter transcription, actives raise or lower the signal
Method in brief: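 After transient cis-reporter transfection, HepG2 cells receive test chemical for 24 h. Reporter mRNA levels, measured by RT-PCR and capillary electrophoresis fluorescence, are analysed bidirectionally relative to the DMSO baseline.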

[6] = target: Hepatocyte nuclear factor 3-beta (Homo sapiens) (UniProt Q9Y261); assay: ATG_FoxA2_CIS: Attagene CIS-FACTORIAL HepG2 Assay for human Forkhead box A2 (FOXA2) (AID 2282942); settings: HepG2 cis-reporter transcription factor activity, 24 h; actives raise or lower the signal
Hepatocyte nuclear factor 3-beta (Homo sapiens), sequence (Q9Y261 whole entry, looked up): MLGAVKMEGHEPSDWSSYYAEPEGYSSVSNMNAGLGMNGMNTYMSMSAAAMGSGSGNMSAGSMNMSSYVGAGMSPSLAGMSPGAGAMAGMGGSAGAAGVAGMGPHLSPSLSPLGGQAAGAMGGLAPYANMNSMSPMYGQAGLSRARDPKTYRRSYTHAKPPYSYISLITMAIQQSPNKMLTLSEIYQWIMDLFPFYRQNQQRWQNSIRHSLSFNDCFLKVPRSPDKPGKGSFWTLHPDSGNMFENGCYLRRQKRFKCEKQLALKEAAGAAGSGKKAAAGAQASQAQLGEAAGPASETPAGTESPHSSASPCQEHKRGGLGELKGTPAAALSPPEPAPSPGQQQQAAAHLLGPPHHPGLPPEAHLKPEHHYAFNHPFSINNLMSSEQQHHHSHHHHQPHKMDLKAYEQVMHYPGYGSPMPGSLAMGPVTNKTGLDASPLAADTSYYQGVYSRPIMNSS
Method in brief: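 Transient MRTU transfection of HepG2 liver cells; 24 h treatment; total RNA → oligo(dT) RT → PCR → FAM primer extension → HpaI cut → CE. Bidirectional fit vs DMSO.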

[7] = ATG_FoxO_CIS: Attagene CIS-FACTORIAL HepG2 Assay for human Forkhead box O (FoxO) (AID 2282943); settings: HepG2 Attagene cis-reporter, FoxO element, mRNA; actives raise or lower the signal
Method in brief: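 Transfected HepG2 reporter cells exposed to test chemical for 24 h; reporter RNA measured by reverse transcription, PCR and fluorescent capillary electrophoresis; curves fitted for increases and decreases against DMSO.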

[8] = ATG_GATA_CIS: Attagene CIS-FACTORIAL HepG2 Assay for human GATA Binding Protein (AID 2282944); settings: HepG2 GATA cis-element reporter, Attagene multiplex mRNA; actives raise or lower the signal
Method in brief: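 Read-out: fluorescent reporter mRNA fragments resolved by capillary electrophoresis after RT-PCR. Human liver HepG2 cells carried transiently transfected cis-regulated reporter constructs; chemicals incubated 24 h; gain or loss of signal fitted relative to DMSO.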

[9] = ATG_GLI_CIS: Attagene CIS-FACTORIAL HepG2 Assay for human Zinc Finger Protein GLI1 (AID 2282945); settings: HepG2, Attagene cis-factorial reporter mRNA, GLI element; actives raise or lower the signal
Method in brief: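 Transiently transfected HepG2 cells report endogenous transcription factor activity via cis-element-driven reporter units. After 24 h compound exposure, reporter mRNA was measured by RT-PCR with capillary electrophoresis; bidirectional fitting against DMSO baseline.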

[10] = target: Bile acid receptor (Homo sapiens) (UniProt Q96RI1); assay: ATG_IR1_CIS: Attagene CIS-FACTORIAL HepG2 Assay for human Nuclear Receptor Subfamily 1 Group H Member 4 (NR1H4), IR1 submotif (AID 2282946); settings: IR1 reporter transcription, actives raise or lower the signal
Bile acid receptor (Homo sapiens), sequence (Q96RI1 whole entry, looked up): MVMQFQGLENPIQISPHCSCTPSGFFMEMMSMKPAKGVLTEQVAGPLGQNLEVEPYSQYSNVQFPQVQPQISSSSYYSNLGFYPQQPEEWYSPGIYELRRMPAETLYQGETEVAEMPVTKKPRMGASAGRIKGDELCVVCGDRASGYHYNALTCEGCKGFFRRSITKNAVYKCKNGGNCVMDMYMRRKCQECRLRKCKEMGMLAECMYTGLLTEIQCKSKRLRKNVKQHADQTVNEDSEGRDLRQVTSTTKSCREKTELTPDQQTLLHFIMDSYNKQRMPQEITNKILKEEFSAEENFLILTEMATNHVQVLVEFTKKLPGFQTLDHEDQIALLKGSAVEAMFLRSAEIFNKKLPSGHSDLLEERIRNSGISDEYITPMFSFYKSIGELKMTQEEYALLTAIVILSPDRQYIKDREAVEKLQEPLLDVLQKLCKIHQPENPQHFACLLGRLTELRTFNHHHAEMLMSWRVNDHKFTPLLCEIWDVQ
Method in brief: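 HepG2 cells transiently transfected with multiple cis-promoter-driven reporter units to measure endogenous transcription factor activity; 24 h exposure. Reporter mRNA read by RT-PCR, FAM labelling, HpaI digestion and capillary electrophoresis. Bidirectional fit versus DMSO.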

[11] = ATG_GRE_CIS: Attagene CIS-FACTORIAL HepG2 Assay for human Glucocorticoid Response Elements (GRE) (AID 2282947); settings: HepG2 GRE cis-reporter, Attagene multiplex mRNA; actives raise or lower the signal
Method in brief: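 Transiently transfected HepG2 cells carrying GRE cis-reporter units (endogenous TF activity) dosed 24 h; reporter mRNA quantified by RT-PCR, 6-FAM labelling, HpaI digestion and capillary electrophoresis. Bidirectional fit versus DMSO baseline.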

[12] = ATG_ISRE_CIS: Attagene CIS-FACTORIAL HepG2 Assay for human Interferon Regulatory Factor 1 (IRF1) binding to an Interferon-Stimulated Response Element (ISRE) (AID 2282948); settings: HepG2 ISRE cis-reporter (Attagene), mRNA transcription readout; actives raise or lower the signal
Method in brief: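 Quantitation relies on labelled RT-PCR fragments separated by capillary electrophoresis. Human HepG2 cells bearing cis-promoter reporter constructs were treated 24 h; DMSO served as baseline for bidirectional fitting.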

[13] = ATG_M_06_CIS: Attagene CIS-FACTORIAL HepG2 Assay for M06 Transcription Factor (Internal Marker) (AID 2282950); settings: HepG2 Attagene CIS-FACTORIAL M06 internal marker reporter; actives raise or lower the signal
Method in brief: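 Terse: HepG2, transient MRTU transfection (FuGene 6), 24 h dosing; total RNA, oligo(dT) RT, PCR, FAM label, HpaI cut, capillary electrophoresis; bidirectional fit vs DMSO baseline; background-control endpoint.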

[14] = target: Hypoxia-inducible factor 1-alpha (Homo sapiens) (UniProt Q16665); assay: ATG_HIF1a_CIS: Attagene CIS-FACTORIAL HepG2 Assay for human Hypoxia Inducible Factor 1 (HIF1A) (AID 2282951); settings: HepG2 Attagene cis-factorial HIF1a reporter transcription; actives raise or lower the signal
Hypoxia-inducible factor 1-alpha (Homo sapiens), sequence (Q16665 whole entry, looked up, the tested form may be a part): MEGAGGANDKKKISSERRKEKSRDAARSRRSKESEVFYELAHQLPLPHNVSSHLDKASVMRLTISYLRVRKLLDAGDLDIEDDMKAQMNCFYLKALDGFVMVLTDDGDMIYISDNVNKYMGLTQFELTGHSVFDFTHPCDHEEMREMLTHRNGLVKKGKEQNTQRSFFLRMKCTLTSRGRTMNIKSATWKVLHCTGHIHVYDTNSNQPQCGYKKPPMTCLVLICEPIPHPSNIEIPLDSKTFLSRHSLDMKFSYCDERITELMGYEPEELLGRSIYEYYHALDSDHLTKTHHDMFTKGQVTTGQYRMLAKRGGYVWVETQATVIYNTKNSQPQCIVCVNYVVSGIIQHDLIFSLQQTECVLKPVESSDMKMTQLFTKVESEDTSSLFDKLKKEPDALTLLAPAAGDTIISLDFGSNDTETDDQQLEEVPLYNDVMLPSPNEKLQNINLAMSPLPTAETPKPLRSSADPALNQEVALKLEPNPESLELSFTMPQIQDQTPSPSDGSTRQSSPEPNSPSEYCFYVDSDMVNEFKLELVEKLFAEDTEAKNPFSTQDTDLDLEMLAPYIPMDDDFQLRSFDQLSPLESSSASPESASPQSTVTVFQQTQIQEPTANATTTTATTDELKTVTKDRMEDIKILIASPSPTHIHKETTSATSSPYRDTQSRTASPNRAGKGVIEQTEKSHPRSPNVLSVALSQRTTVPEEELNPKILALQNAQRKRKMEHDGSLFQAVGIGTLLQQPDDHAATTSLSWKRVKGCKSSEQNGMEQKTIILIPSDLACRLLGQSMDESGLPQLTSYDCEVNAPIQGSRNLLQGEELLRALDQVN
Method in brief: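 Transient MRTU transfection of human HepG2 liver cells, 24 h compound treatment, then total RNA isolation, oligo(dT) reverse transcription, PCR amplification, fluorescent labelling and capillary electrophoresis of reporter fragments. Gain or loss relative to DMSO.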

[15] = target: Hepatocyte nuclear factor 6 (Homo sapiens) (UniProt Q9UBC0); assay: ATG_HNF6_CIS: Attagene CIS-FACTORIAL HepG2 Assay for human Hepatocyte Nuclear Factor 6 (HNF6) (AID 2282952); settings: HepG2 Attagene cis-factorial HNF6 reporter transcription; actives raise or lower the signal
Hepatocyte nuclear factor 6 (Homo sapiens), sequence (Q9UBC0 whole entry, looked up): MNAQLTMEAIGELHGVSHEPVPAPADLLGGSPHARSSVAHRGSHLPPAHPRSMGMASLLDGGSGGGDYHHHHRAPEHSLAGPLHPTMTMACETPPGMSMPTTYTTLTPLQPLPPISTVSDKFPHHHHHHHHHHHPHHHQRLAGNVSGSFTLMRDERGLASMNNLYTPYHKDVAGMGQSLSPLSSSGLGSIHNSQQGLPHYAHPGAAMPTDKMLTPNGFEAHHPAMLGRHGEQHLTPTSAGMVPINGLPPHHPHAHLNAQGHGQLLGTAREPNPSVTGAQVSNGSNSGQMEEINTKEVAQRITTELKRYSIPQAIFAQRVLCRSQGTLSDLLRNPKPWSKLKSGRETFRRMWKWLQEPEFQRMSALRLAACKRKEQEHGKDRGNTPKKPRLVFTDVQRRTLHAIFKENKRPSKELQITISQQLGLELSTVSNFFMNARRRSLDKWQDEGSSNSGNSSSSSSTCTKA
Method in brief: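 HepG2, transient MRTU transfection (cis promoters); 24 h chemical exposure; total RNA → oligo(dT) RT → PCR → 6-FAM labelling → HpaI cut → CE; bidirectional fit vs DMSO.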

[16] = target: Heat shock factor protein 1 (Homo sapiens) (UniProt Q00613); assay: ATG_HSE_CIS: Attagene CIS-FACTORIAL HepG2 Assay for human Heat Shock Transcription Factor 1 (HSE) (AID 2282953); settings: HepG2 HSE cis-reporter, Attagene RNA transcription; actives raise or lower the signal
Heat shock factor protein 1 (Homo sapiens), sequence (Q00613 whole entry, looked up, the tested form may be a part): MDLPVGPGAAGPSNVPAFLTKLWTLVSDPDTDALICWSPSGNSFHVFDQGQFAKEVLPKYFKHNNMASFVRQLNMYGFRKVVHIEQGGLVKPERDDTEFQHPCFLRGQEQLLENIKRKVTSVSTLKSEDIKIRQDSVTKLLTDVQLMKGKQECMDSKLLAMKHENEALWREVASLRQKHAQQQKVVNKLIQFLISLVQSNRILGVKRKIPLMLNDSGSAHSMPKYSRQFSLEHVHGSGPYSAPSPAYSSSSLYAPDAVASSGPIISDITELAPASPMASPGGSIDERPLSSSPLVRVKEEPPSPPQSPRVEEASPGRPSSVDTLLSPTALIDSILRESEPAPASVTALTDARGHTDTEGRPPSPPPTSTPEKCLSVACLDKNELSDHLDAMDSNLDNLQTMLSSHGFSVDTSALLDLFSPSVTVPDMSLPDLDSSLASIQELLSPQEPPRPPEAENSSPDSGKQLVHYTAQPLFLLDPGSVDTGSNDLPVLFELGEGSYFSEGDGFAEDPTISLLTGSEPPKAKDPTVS
Method in brief: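 Read-out: fluorescence of reporter-specific RT-PCR fragments separated by capillary electrophoresis. HepG2 carrying transfected cis-element reporter units; 24 h dosing; activity fitted in both directions relative to DMSO baseline.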

[17] = ATG_MRE_CIS: Attagene CIS-FACTORIAL HepG2 Assay for human Metal Responsive Element (MRE) (AID 2282954); settings: HepG2 MRE cis-reporter transcription, Attagene multiplex; actives raise or lower the signal
Method in brief: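 HepG2 cells transiently transfected with cis-element-driven reporter units; mRNA measured 24 h after dosing. Reporter transcripts quantified by RT-PCR, FAM labelling, HpaI digestion and capillary electrophoresis; bidirectional fit versus DMSO.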

[18] = ATG_PBREM_CIS: Attagene CIS-FACTORIAL HepG2 Assay for human Phenobarbital-responsive Enhancer Module (PBREM) (AID 2282955); settings: HepG2 PBREM cis-reporter, Attagene multiplexed transcription; actives raise or lower the signal
Method in brief: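 Endogenous transcription factors in human liver HepG2 cells drive a PBREM cis-element reporter, whose transcript level after 24 h treatment is quantified by RT-PCR with capillary electrophoresis; activity fitted in both directions against DMSO.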

[19] = ATG_ERE_CIS: Attagene CIS-FACTORIAL HepG2 Assay for Estrogen Response Element (ERE) (AID 2282940); settings: HepG2 ERE cis-reporter, Attagene RNA transcript; actives raise or lower the signal
Method in brief: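 Readout: reporter mRNA induction by RT-PCR, FAM-labelled primer extension, HpaI digestion and capillary electrophoresis, 24 h after dosing transfected HepG2 cells. Endogenous transcription factors act on cis-element-regulated reporters. Gain or loss fitted against DMSO.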

[20] = ATG_M_32_CIS: Attagene CIS-FACTORIAL HepG2 Assay for M32 Transcription Factor (Internal Marker) (AID 2282949); settings: HepG2 Attagene cis-factorial M32 reporter, mRNA; actives raise or lower the signal;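 note: background control marker of the multiplexed CIS panel rather than a real target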
Method in brief: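 Fluorescent capillary electrophoresis peaks of HpaI-digested, FAM-labelled RT-PCR reporter products give the signal. Source: transiently transfected human liver HepG2 cells, 24 h after chemical dosing; bidirectional fitting against DMSO.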

Measured: outcome

Cc1ccc(C)c(O)c1
not listed: [19] | [20]
inactive: all other assays above

COC(=O)c1ccccc1O
not listed: [10] | [11] | [16] | [18]
inactive: all other assays above

CC(C)(O)c1coc(S(=O)(=O)NC(=O)Nc2c3c(cc4c2CCC4)CCC3)c1
not listed: [19] | [20]
inactive: all other assays above
